Experimental findings from PubChem BioAssay (Tox21) are described below.

SMILES strings stand for the structures. Values joined by “and” are separate entries in the source; they are usually repeats but may differ in a detail not shown here. Equal entries are not always repeated. Inconclusive results are not listed. The source holds several records for some structures; these can differ, active in one and inactive in another. Active and inactive are the calls of the source. Unless noted, the call rests on the fitted dose curve; in most records, active means well fitted curve in the direction sought with a large enough effect in the repeat runs; inconclusive means weak or mixed curves; inactive means no such curve, though single readings can be large; an effect the other way counts as inactive or inconclusive.

Test [1] is described as follows: qHTS assay to identify small molecule antagonists of the estrogen related receptor (ERR) signaling pathway from Tox21 library - cell viability counter screen (AID 1224834). Further: nearly all actives have a fitted effect of over 30% in size. Put shortly: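 Counter screen run in ERR cells (2,000 cells/well): cells pre-incubated 6 h, then treated with compounds for 17.5 h at 37 C. Fluorescence was read 30 min after CellTiter-Fluor addition.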
A general note: qHTS replaces the single test concentration by a dilution series.

Test [2] addresses Luciferin 4-monooxygenase (Photinus pyralis) (UniProt P08659). In words: qHTS assay to identify small molecule inhibitors of firefly luciferase (AID 1224835). Further: nearly all actives have a fitted effect of over 25% in size. An outline of the steps: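 Inhibition of purified Photinus luciferase is measured by luminescence. Substrate levels (D-luciferin, ATP) sit at their KM values. Each compound is tested in a concentration series.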
Test [3] in a line: qHTS assay to identify small molecule agonists of the constitutive androstane receptor (CAR) signaling pathway - cell viability counter screen (AID 1224836). Further: nearly all actives have a fitted effect of over 45% in size. An outline of the steps:
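Compound titrations (15 concentrations) went onto HepG2-CYP2B6-hCAR cells 4 h after seeding, alongside PK11195 at a final 0.75 uM; a 23 h, 37 C/5% CO2 incubation preceded CellTiter-Fluor viability measurement.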

Test [4] in a line: qHTS assay to identify small molecule antagonists of the constitutive androstane receptor (CAR) signaling pathway - cell viability counter screen (AID 1224837). Further: nearly all actives have a fitted effect of over 45% in size. Put shortly:
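CITCO at 50 nM final was added alongside compounds (15 concentrations) to double-stable hCAR/CYP2B6-2.2kb HepG2 cells. Following 23 hr at 37 C, cell viability was quantified by CellTiter-Fluor fluorescence intensity.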

In test [5] the target is Nuclear receptor subfamily 1 group I member 3 (Homo sapiens) (UniProt Q14994). Nature of the test: qHTS assay to identify small molecule antagonists of the constitutive androstane receptor (CAR) signaling pathway (AID 1224838). Further: nearly all actives have a fitted effect of over 40% in size. Further: potency means the concentration at half of the fitted maximal effect. An outline of the steps:
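Inhibition of CITCO-driven (50 nM final) CYP2B6 reporter expression is measured in HepG2 cells stably carrying hCAR. Fifteen compound concentrations are applied for 24 h at 37 C, followed by luciferase luminescence.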

The target is the same in test [6]. Nature of the test: qHTS assay to identify small molecule agonists of the constitutive androstane receptor (CAR) signaling pathway (AID 1224839). Further: nearly all actives have a fitted effect of over 15% in size. An outline of the steps:
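In this screen, CAR-driven CYP2B6 promoter activity is measured by luminescence in HepG2-CYP2B6-hCAR cells after 24 h with test compounds and 0.75 uM PK11195 (final concentration).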

For test [7], the target named is Thyrotropin receptor (Homo sapiens) (UniProt P16473). Nature of the test: qHTS assay to identify small molecule agonists of the thyroid stimulating hormone receptor (TSHR) signaling pathway (AID 1224843; calls by dose curve; further: nearly all actives have a fitted effect of over 45% in size). Put shortly:
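A cell-based cAMP HTRF format was run in TSHR-transfected HEK293 cells, 800 per well. Treatment: 30 min, room temperature. Detection: 1 h with labelled cAMP and anti-cAMP cryptate. Concentration-response over 15 points, three replicates.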

Test [8] is described as follows: qHTS assay to identify small molecule agonists of H2AX (AID 1224845; active means well fitted activation curve with a large enough effect in the signal ratio in the repeat runs, not every such curve was filed as active; the % refers to the signal ratio). An outline of the steps:
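Phospho-H2AX Ser139 measured by HTRF (ex 320 nm; em 665 and 620 nm) after 24 hr antibody incubation. Compounds, 15 concentrations, 0.76% DMSO, were applied to CHO-K1 cells for 3hr at 37C before lysis.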

Test [9] in a line: qHTS assay to identify small molecule agonists of the hypoxia (HIF-1) signaling pathway (AID 1224846; active means well fitted activation curve with a large enough effect in the signal ratio in the repeat runs, not every such curve was filed as active; the % refers to the signal ratio). An outline of the steps:
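ME-180 HRE-bla reporter cells; compounds in DMSO, 17 h at 37C; read-out beta-lactamase via CCF4-AM FRET.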

Test [10] in a line: qHTS RealTime-Glo MT Cell Viability Assay in HepG2 cells - 24 hour (AID 1224867). Further: nearly all actives have a fitted effect of over 50% in size. An outline of the steps:
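Cell number in HepG2 cultures estimated from NanoLuc luminescence generated by metabolic reduction of a prosubstrate by living cells. The homogeneous, nonlytic format allowed repeated reads at 0, 8, 16, 24, 32 and 40 h of compound exposure.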

Test [11] in a line: qHTS RealTime-Glo MT Cell Viability Assay in HEK293 cells - 32 hour (AID 1224868). Further: nearly all actives have a fitted effect of over 50% in size. Further: potency means the concentration at half of the fitted maximal effect. Put shortly:
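Homogeneous bioluminescent viability format in HEK293 cells (600 cells/well). Following 5 h at 37 C/5% CO2, 23 nL compound was pintooled; the signal was measured repeatedly during 40 h incubation.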

Test [12] in a line: A CellTox Green Cytotoxicity Assay to monitor cytotoxicity in HEK293 cells - 0 hour (AID 1224869). Further: nearly all actives have a fitted effect of over 50% in size. An outline of the steps: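 Real-time, in one plate: 600 HEK293 cells/well with dead-cell DNA dye, pinned compound after 5 h, 37 C incubation over 40 h; viable cells give no appreciable fluorescence.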
Test [13] can be described thus: qHTS assay to identify small molecule antagonists of the estrogen related receptor signaling pathway with the pleiotropic PPARgamma coactivator (PGC) from Tox21 10K library - cell viability counter screen (AID 1224840; active means well fitted cell-killing curve with a large enough effect in the repeat runs, not every such curve was filed as active; further: nearly all actives have a fitted effect of over 40% in size). An outline of the steps:
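Readout: fluorescence intensity from CellTiter-Fluor after 30 min at 37 C/5% CO2. Preceded by 17.5 h treatment of PGC/ERR cells with DMSO-dissolved compounds, added 6 h post-seeding.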

Test [14] can be described thus: qHTS assay to identify small molecule antagonists of the estrogen related receptor signaling pathway with the pleiotropic PPARgamma coactivator (PGC) from Tox21 10K library (AID 1224841; call rule not given here; further: actives are mostly falling curves and most rising ones were filed inactive; nearly all actives have a fitted effect of over 50% in size). An outline of the steps:
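One-Glo luminescence, measured after half an hour at room temperature, quantified reporter output of PGC/ERR cells. These had been plated at 2,000 per well, incubated 6 h, dosed with compounds in DMSO, then kept 18 h at 37 C.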

The nature of test [15]: qHTS assay to identify small molecule agonists of the estrogen related receptor signaling pathway with the pleiotropic PPARgamma coactivator (PGC) from Tox21 10K library (AID 1224842). Further: nearly all actives have a fitted effect of over 15% in size. An outline of the steps: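 Luminescence from One-Glo (30 min, room temperature) measured after PGC/ERR cells had 18 h at 37 C with pinned compound (23 nL in DMSO). Cells had been seeded at 2,000 per well and pre-incubated 6 h.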

A short description of test [16]: qHTS assay to identify small molecule antagonists of the estrogen related receptor (ERR) signaling pathway from Tox21 library (AID 1224848). Further: nearly all actives have a fitted effect of over 50% in size. An outline of the steps:
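ERR cell line, 2,000 cells/well. 6 h settle, then compound (DMSO) added; 18 h at 37 C; ONE-Glo luminescence after 30 min RT.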

Test [17] is described as follows: qHTS assay to identify small molecule agonists of the estrogen related receptor (ERR) signaling pathway from Tox21 library (AID 1224849; calls by dose curve; further: nearly all actives have a fitted effect of over 15% in size). The settings on record: ERR reporter cell line, ONE-Glo luciferase, 18 h; at 92.4 µM (top of the series). An outline of the steps: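 Luciferase activity in ERR pathway reporter cells served as the agonist readout; exposure lasted 18 h at 37 C, with ONE-Glo detection after 30 min at room temperature.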

Test [18] is described as follows: qHTS assay to identify small molecule agonists of H2AX - cell viability counter screen (AID 1224847; calls by dose curve; further: top concentration of the series differs between compounds; nearly all actives have a fitted effect of over 30% in size). An outline of the steps:
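Read-out: CellTiter-Glo luminescence, 30 min RT. Cells: wild-type CHO-K1, 1000/well, 10% FBS, plated overnight at 37C. Treatment: 15 concentrations, 3 hr, 37C, 0.76% DMSO.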

A short description of test [19]: qHTS assay to identify small molecule agonists of the hypoxia (HIF-1) signaling pathway - cell viability counter screen (AID 1224844; calls by dose curve; further: nearly all actives have a fitted effect of over 50% in size). An outline of the steps:
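In this counter screen, HRE-bla ME-180 cell viability after 17 hrs of compound exposure at 37C was read by CellTiter-Glo luminescence, multiplexed with the beta-lactamase reporter measurement.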
On the % scale 0 is the no-effect control and ±100 the full control effect.

Chain of Thyrotropin receptor (Homo sapiens) (P16473 whole entry, looked up): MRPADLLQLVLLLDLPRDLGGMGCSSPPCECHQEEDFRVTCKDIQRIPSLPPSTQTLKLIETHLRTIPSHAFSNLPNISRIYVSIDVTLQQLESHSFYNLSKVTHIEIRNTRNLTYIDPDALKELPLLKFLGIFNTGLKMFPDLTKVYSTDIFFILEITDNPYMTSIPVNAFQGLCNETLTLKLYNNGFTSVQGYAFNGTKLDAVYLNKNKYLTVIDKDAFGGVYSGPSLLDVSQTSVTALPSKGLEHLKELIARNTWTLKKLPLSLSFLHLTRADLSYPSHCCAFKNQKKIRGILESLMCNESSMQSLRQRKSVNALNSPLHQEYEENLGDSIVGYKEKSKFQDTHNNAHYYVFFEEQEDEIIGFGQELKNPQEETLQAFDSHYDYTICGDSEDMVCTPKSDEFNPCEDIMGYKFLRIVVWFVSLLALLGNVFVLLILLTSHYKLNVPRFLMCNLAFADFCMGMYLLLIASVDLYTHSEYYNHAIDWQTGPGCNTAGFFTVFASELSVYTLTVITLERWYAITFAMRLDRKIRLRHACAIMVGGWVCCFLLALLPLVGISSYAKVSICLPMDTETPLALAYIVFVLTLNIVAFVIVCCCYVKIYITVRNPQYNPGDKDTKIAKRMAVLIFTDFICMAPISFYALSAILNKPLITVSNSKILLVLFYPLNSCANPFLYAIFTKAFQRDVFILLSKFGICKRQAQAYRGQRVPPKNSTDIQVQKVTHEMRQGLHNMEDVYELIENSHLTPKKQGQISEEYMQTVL
Chain of Luciferin 4-monooxygenase (Photinus pyralis) (P08659 whole entry, looked up): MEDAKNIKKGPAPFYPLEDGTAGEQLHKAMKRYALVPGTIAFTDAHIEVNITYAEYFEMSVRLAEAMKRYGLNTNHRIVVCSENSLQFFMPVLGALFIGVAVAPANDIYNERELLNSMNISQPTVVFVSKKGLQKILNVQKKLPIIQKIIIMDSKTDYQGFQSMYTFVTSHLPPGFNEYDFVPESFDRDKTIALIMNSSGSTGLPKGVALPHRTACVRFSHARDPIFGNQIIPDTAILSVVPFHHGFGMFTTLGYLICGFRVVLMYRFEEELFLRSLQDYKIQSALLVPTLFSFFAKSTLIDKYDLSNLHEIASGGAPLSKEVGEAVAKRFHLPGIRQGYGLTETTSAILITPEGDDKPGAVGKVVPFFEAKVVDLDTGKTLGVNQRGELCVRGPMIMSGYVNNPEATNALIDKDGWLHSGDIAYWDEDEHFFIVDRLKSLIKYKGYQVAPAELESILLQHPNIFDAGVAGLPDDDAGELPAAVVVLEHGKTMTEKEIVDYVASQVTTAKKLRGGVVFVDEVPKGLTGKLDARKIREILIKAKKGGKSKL
Chain of Nuclear receptor subfamily 1 group I member 3 (Homo sapiens) (Q14994 whole entry, looked up): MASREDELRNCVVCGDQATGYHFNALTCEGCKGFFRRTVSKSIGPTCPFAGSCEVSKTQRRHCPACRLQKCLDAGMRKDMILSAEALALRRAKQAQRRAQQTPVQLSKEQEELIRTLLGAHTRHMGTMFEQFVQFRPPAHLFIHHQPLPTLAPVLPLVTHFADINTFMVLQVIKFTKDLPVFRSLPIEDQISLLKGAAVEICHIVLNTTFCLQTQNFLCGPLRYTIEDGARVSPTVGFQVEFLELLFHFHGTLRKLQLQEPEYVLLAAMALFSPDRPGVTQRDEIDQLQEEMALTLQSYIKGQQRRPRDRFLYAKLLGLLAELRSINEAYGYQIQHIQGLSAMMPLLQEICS

For the compound `O=C(O)COc1ccccc1`, the Potency entry in [1], in test [2], in test [3], in [4], in test [5] and in [6] was “inactive” in each case. For the same compound, the Potency entry in test [7], in test [8], in test [11] and in test [12] was “inactive” each time. Further, the call in test [9] and in test [10] was inactive.
For the compound `Nc1cccc(Cl)c1`, the Potency result in [1], in [2], in test [3], in test [4], in [5] and in [6] was “inactive” each time. The Potency entry in test [13], in test [14], in test [15], in test [7], in [8] and in [16] was “inactive” in each case. The Potency result in [12] is “inactive”. The compound was called inactive in test [9] and in test [10]. In addition, the activity change, positive = activation in test [17] is 7.3% (inactive) and -16.4% (inactive). Further, the Potency entry in test [11] is “inactive and 21.9 µM (active)”.
Turning to `c1ccc2c(c1)CCCC2`, the Potency entry in test [1], in test [2], in test [3], in test [4], in test [5] and in [6] was “inactive” throughout. Moreover, the Potency entry in test [13], in test [7], in [8], in [18], in test [11] and in test [12] was “inactive” throughout. For the same compound, the result in test [9] and in test [10] was inactive.
On to `Nc1ccc([As](=O)(O)O)cc1`, for which the Potency result in test [1], in test [2], in [3], in [4], in test [5] and in [6] was “inactive” throughout. In addition, the Potency result in test [7], in test [8], in test [18] and in test [11] was “inactive” each time. Also, the compound was classed as inactive in [9] and in test [10].
Turning to `CCSC(=O)N1CCCCCC1`, the Potency entry in test [1], in [2], in test [3], in [4], in [6] and in test [13] was “inactive” in each case. The Potency entry in test [14], in test [15], in test [7], in test [19], in test [8] and in test [16] was “inactive” throughout. The Potency result in test [11] is “inactive”. Moreover, in [5], the Potency is 26.5 µM (active) and inactive. The call in test [9] and in test [10] was inactive. For the same compound, in [17], the activity change, positive = activation is -10.2% (inactive) and -0.0309% (inactive).
As for `CC[N+](=O)[O-]`, the Potency entry in [1], in test [2], in [3], in test [4], in test [5] and in [6] was “inactive” throughout. The Potency result in test [7], in [19], in [8], in test [18] and in [11] was “inactive” in each case. Also, the outcome in test [9] and in test [10] was inactive.
Take `N#Cc1ccccn1`: the Potency entry in [1], in test [2], in test [3], in test [4], in [5] and in test [6] was “inactive” throughout. For the same compound, the Potency entry in test [13], in [7], in [19], in test [8], in test [18] and in test [11] was “inactive” throughout. Further, in test [12], the Potency result was “inactive”. Moreover, the compound was called inactive in test [9] and in [10].
As for `OCC(O)CCl` (configuration not stated), the Potency result in [1], in test [2], in test [3], in test [4], in [5] and in test [6] was “inactive” each time. For the same compound, the Potency result in test [13], in test [7], in test [8] and in test [11] was “inactive” each time. The call in [9] and in test [10] was inactive.
